KCNQ2 pot = KCNQ2 (rat) channel potentiation. B-score at 10 µM. CHO-K1 KCNQ2, FluxOR thallium flux fluorescence; active compounds read high. 0.54% of 310,000 active. O88943;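 active = fluorescence ratio B-score at least 3 SD of library B-scores, with initial fluorescence B-score within 3 of them, cut at about 5.3 in these data; same plate scores as AID 2156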;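 note: B-score of peak minus minimum over baseline fluorescence ratio after K+ and Tl+ stimulus; positive B-score means potentiation of KCNQ2 with more thallium influx and brighter signal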
KCNQ2 inh = blocks the rat KCNQ2 potassium channel; CHO-K1 KCNQ2, FluxOR thallium flux, 20 min; active compounds read low; B-score at 10 µM; 1.1% of 310,000 active; AID 2156;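 active = fluorescence ratio B-score at most minus 3 library SDs, with starting brightness B-score within 2 library SDs, cut at about -5.5 in these data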
A number is an active result; - = inactive; . = no result given. Hits are enriched below; roughly 1.6% of the tested compounds scored in any of these assays.

SMILES	KCNQ2 pot	KCNQ2 inh
CN1C(=O)/C(=C/c2ccc(OCc3ccccc3F)cc2)N(C)C1=S	-	-
O=C(CN1CCCc2ccccc21)NCc1ccc2c(c1)OCO2	.	-
Cc1nc(N(C)Cc2ccccc2)c2nnn(Cc3ccccc3)c2n1	.	-
OC(c1ccccc1)(c1ccc(F)cc1)C(c1ccccc1)N1CCOCC1 (stereo not drawn)	-	-5.7
O=c1c2cn[nH]c2nc(SCc2c(F)cccc2F)n1-c1ccc(Cl)cc1	.	-
Oc1c(Br)cc(Br)cc1C=Nc1ccc2c(c1)OCO2	9.8	-
COc1ccc(OC)c(NC(=O)c2ccc(-c3cccs3)cc2)c1	-	-
CN(C)CCCNc1ncnc2c1cnn2Cc1ccccc1Cl	-	-
CC(C)CN1CCC(=O)N([C@H](CSc2ccccc2)Cc2ccccc2)CC1	-	-5.7
C/C(=N\Nc1nc2c(s1)CCCC2)c1ccccc1	-	-
C=CCn1c(=O)c(C(=O)Nc2ccccc2C)c(O)c2ccccc21	-	-6.1
CN(C)CCN(C(=O)c1ccc2c(c1)CCCC2)c1nc2cc3c(cc2s1)OCCO3	-	-7.8
CCN(CC)C(=O)Oc1ccc(Cl)c2cccnc12	.	-
COc1ccc(-c2[nH]ncc2CNCC(C)(C)N2CCOCC2)cc1F	-	-
CCOc1ccc(CNC(=O)c2ccc3c(c2)N(CC)CCS3)cc1	.	-
O=C(CN1CCCC(O)C1)N1c2ccccc2Sc2ccc(C(F)(F)F)cc21 (stereo not drawn)	.	-
COCCNC(=O)C(c1ccc(Cl)cc1)N(CCOC)C(=O)CCC(=O)Nc1ccccn1 (stereo not drawn)	-	-
CSc1ccccc1C(=O)N(C)C(c1ccccc1)c1ccccc1	-	-5.7
CCCn1c(SCC#N)nc2c(c1=O)C1(CCCC1)Cc1ccccc1-2	-	-6.4
Cc1cccc(COCC(Cc2ccccc2)N2CCN(C(=O)c3cccc(Cl)c3)CCC2=O)c1 (stereo not drawn)	.	-
Cc1ccc(C)c(Cn2c(C)nc3c(sc(=S)n3-c3ccccc3)c2=O)c1	.	-
Cc1ccccc1C(=O)N1CCN(C(c2ccccc2)c2ccccc2)CC1	.	-
CCCC12CN3CC(C)(CN(C1)C3c1cccs1)C2=O (stereo not drawn)	-	-
Cc1ccc(C)c(C(=O)COC(=O)c2cc([N+](=O)[O-])ccc2NCCO)c1	-	-
CN(Cc1ccc(C(C)(C)C)cc1)C(=O)c1ccc2c(=O)n3c(nc2c1)CCC3	.	-
SMILES	KCNQ2 pot	KCNQ2 inh
Cc1cc(C(=O)O)cc(S(=O)(=O)Nc2ccccc2C(=O)NC(C)c2ccccc2)c1C (stereo not drawn)	-	-
Cc1ccc(C)c(NS(=O)(=O)c2cc(C(=O)NCCSC3CCCCC3)ccc2C)c1	.	-
C[C@@H](C(=O)NCc1ccccn1)[C@H]1C[C@]1(C)[C@H](NC(=O)OCc1ccccc1)c1ccccc1	-	-6.68
COc1ccc(/C=C/C(=O)Oc2cc(C)[nH]c(=O)c2[N+](=O)[O-])cc1OC	.	-
O=C(NCc1ccccc1)NC1(C(=O)N2CCN3CCCC3C2)CCCCC1 (stereo not drawn)	-	-
O=C(C1=C[C@@H](c2ccc(Br)cc2)C[C@@H](OCc2ccc(CO)cc2)O1)N1CCN(Cc2ccc3c(c2)OCO3)CC1	-	-6.3
COC(=O)c1ccc(CN2CCC(Oc3cccc(C(=O)N4CCOCC4)c3)CC2)cc1	-	-
CCSC(=Nc1ccccc1)N1CCOCC1	.	-
CC(C)Sc1nc(N2CCOCC2)c2c(c1C#N)CC(C)(C)SC2	-	-6.2
CCCC(=O)OC(C(=O)Nc1cc(C(F)(F)F)ccc1Cl)c1ccccc1 (stereo not drawn)	-	-5.6
O=C(NCc1ccc(Cl)cc1)c1noc2c1CCCC2	-	-6.5
CC(=O)Nc1ccc(S(=O)(=O)NCC2CCC(C(=O)N3CC(C)CC(C)C3)CC2)cc1 (stereo not drawn)	.	-
COc1cccc(OC)c1C(=O)NCCOc1cc(C)cc(C)c1	.	-
CC(C)Cn1c([N+](=O)[O-])nc2c1c(=O)[nH]c(=O)n2C	.	-
O=C(NCC(c1cccs1)N1CCc2ccccc21)c1ccccc1 (stereo not drawn)	.	-
CCOC(=O)Cc1cc(=O)n2[nH]cc(-c3cccc(Br)c3)c2n1	.	-
O=C(/C=C/c1ccc2c(c1)OCO2)NCCSCc1ccc(Cl)cc1Cl	-	-7.77
CC(C)CSC1=NSC2=NC(=O)/C(=C\c3cccs3)C(=N)N12	7.4	-
CCOc1ccccc1N1CCN(Cc2c(C)n(C)n(-c3ccccc3)c2=O)CC1	-	-
Cc1cccc(-n2c(SCC(N)=O)nc3c(c2=O)C2(CCCC2)Cc2ccccc2-3)c1	-	-6.8
COc1ccc(C(=O)NNC(=O)COc2ccc(Cl)cc2C)cc1S(=O)(=O)N1CCOCC1	-	-5.6
O=C(CSC1=NS(=O)(=O)c2cc(F)ccc2N1)Nc1ccccc1	.	-
COC(=O)c1ccc2c(=O)n(CCN3CCOCC3)c(SCC(=O)Nc3ccc(OC)cc3OC)nc2c1	.	-
O=c1c2ccccc2nc2n1CCCCN2	.	-
COc1ccc(N2C(=O)CSC23C(=O)N2c4c(cccc43)C(C)=CC2(C)C)cc1 (stereo not drawn)	-	-6.2
SMILES	KCNQ2 pot	KCNQ2 inh
O=C(Nc1nccs1)c1ccc(S(=O)(=O)N2CCOCC2)cc1	.	-
Cc1ccc(-c2nc3ccccc3c(C(=O)NCc3cccs3)c2C)cc1	-	-6.6
Nc1nc(Nc2ccccc2)nc2ccccc12	-	-
O=c1c2ccccc2nc(SCc2ccccc2)n1Cc1ccco1	-	-
CCOC(=O)c1c(NC(=O)Cc2cccs2)sc2c1CCCC2	.	-
CCCCNC(=S)N/N=C/C1=CCC2CC1C2(C)C (stereo not drawn)	5.4	-
COC(=O)c1cccnc1NC(=S)NC1CCCCC1	7.69	-
O=C(c1cccc(-c2ccccc2)c1)N1CC[C@@H](N2CCC(O)CC2)[C@H](O)C1	.	-
CCN(CC)CCN1C(=O)C(=O)/C(=C(/O)c2ccc(S(=O)(=O)N3CCOCC3)cc2)C1c1ccc(C(C)C)cc1 (stereo not drawn)	.	-
O=S(=O)(/C=C/c1ccccc1)Nc1cccc(S(=O)(=O)NC2=NCCC2)c1	.	-
Cc1cc(C(=O)Nc2ccc3ccccc3c2)c(C)o1	.	-
CCn1cc(C(=O)N2CCCC(C(=O)c3ccc4ccccc4c3)C2)cn1 (stereo not drawn)	-	-
CC1CCC(NC(=O)CCNS(=O)(=O)c2ccc3c(c2)CCC(=O)N3)CC1 (stereo not drawn)	.	-
NS(=O)(=O)c1ccc(CNC(=O)NC23CC4CC(CC(C4)C2)C3)cc1	-	-
CCOc1c(Nc2ccc(C(C)C)cc2)c(=O)c1=O	-	-
Cc1cc(C)n(-c2nc3ccccc3nc2NCCc2ccccc2)n1	-	-7.46
Cc1cc(OC2CCCCC2)nc(-c2ccccc2O)n1	-	-5.8
COc1ccc(CNCCC(c2ccccc2)c2ccc3c(c2)OCO3)cc1 (stereo not drawn)	.	-
O=C(Cn1nc(-c2ccccc2)nc1-c1ccccc1)OC1CCCCC1	-	-6.1
CSCC[C@H](NC(=O)OC(C)(C)C)c1nnc(SCc2cccc(F)c2)o1	.	-
COc1cccc(-c2nc(C(=O)NCC3CCCO3)cc3c2[nH]c2ccccc23)c1 (stereo not drawn)	-	-5.7
Cc1[nH]c(C)c(S(=O)(=O)NCc2ccc(OC(C)C)cc2)c1C(=O)N1CCCC1	-	-5.7
CCOC(=O)C1CCN(C(=O)c2cc(COc3ccc(F)cc3F)on2)CC1	-	-
